The assay relates to MDA-MB-468 breast. The experiment in a line: NCI-60 one-dose screen, 48 h (100 = growth as untreated, 0 = no growth, -100 = all killed). To be noted: 10 µM unless noted.

Where “and” joins values, the source holds several entries; their conditions need not be identical. Equal entries are not always repeated. The panel holds about 83,000 compounds, 20% with a hit somewhere; the sample as a whole holds those more often.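 Cell lines were cultured in 96-well plates, exposed to a single compound concentration, and assessed for percent growth 48 hours later.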 A number with no mark means an inactive call. Calls of active or inactive are those of the source. Rule for the calls: active = growth percent below 10; inactive = the rest.

For the compound `COc1cc(C(=O)/C=C/c2cc(-c3ccc4c(c3)OCO4)n[nH]2)cc(OC)c1OC`, the growth is 29.1%.

In the case of `COc1ccc(OC)c(-c2cc(-c3ccc(Cl)cc3)c3c(N)c(C(=O)c4ccc(Cl)cc4)sc3n2)c1`, the growth is 117%.

In the case of `O=C1CCCN1C(O)CCN(Cc1ccccc1)Cc1ccc(Cl)cc1` (centres undefined), the growth is 113%.

With `Cc1cn2c(/C=C3/C(=O)Nc4c3ccc3ccccc43)c(C(F)(F)F)nc2s1`, the growth was 7.93% (active).

Regarding `COCCn1cc(-c2csc(-c3c[nH]c4ccccc34)n2)c2cccnc21`, the growth was -6.7% (active).

Consider `COc1ccc(-c2csc(NC(=O)CO[N+](=O)[O-])n2)cc1`, for which the growth was 113%.

As to `CC(C(=O)O)n1cc(C#N)c(=O)[nH]c1=O` (centres undefined), the growth was 103% and 107%.

In the case of `C=C1C(=O)O[C@H]2[C@H]1CC/C(COC(=O)/C=C\C(=O)NCc1ccc(Cn3c(=O)sn(CCCI)c3=O)cc1)=C\CC[C@@]1(C)O[C@@H]21`, the growth is -82.1% (active).

Take `COc1cc2cc3c(nc2cc1OC)CCN3Cc1ccc(NC(=O)Nc2cc(C(F)(F)F)cc(C(F)(F)F)c2)cc1`: the growth is 52.9%.

Regarding `O=S(=O)(Nc1cc(Sc2cccc3cccnc23)c(O)c2ccccc12)c1ccccc1`, the growth is -42.6% (active).

For `OCc1ncc(-c2ccccc2)s1`, the growth is 104%.

Take `N=C(N)c1ccc(-c2ccc(-c3ccc(Cl)cc3)s2)s1`: the growth is -71.2% (active).

`O=C(CCN1CCCC1)Nc1ccc2c(NCc3ccccc3)c3ccccc3nc2c1`: the growth was -37.1% (active).

Take `CCC(=O)Oc1ccc(OC)cc1`: the growth is 106%.

Source of the values: PubChem BioAssay (NCI).
